From PubChem BioAssay (NCI)
This is part of a sample that, as a whole, favours compounds with a hit. Of some 79,000 tested, about 15% had one in any assay. Activity calls are given as the source filed them. Rule as the data show it: active = growth inhibition above about 70%; inactive = the rest.

Experiments:
[1] = NCI Yeast Anticancer Drug Screen. Data for the rad50 strain (AID 155);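 also: 0% = growth of vehicle-only cultures of the same strain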; details: S. cerevisiae rad50 strain growth inhibition; at 50.0 µM; stronger effect = higher value
Outline: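 Vehicle-treated cultures provide the reference for the growth inhibition reported for compound-exposed, repair-deficient yeast.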

[2] = NCI Yeast Anticancer Drug Screen. Data for the mec2-1 strain (AID 157); details: S. cerevisiae mec2-1 strain, at 50.0 µM, stronger effect = higher value
Outline: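 Growth inhibition is read against vehicle-treated controls after compound exposure of the mec2-1 yeast strain, which is defective in DNA damage repair or cell cycle control.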

[3] = NCI Yeast Anticancer Drug Screen. Data for the sgs1 mgt1 strain (AID 161);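 also: 0% = growth of cultures given vehicle only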; details: S. cerevisiae sgs1 mgt1 strain, at 50.0 µM, stronger effect = higher value
Outline: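 This yeast growth screen uses a strain with defined DNA-repair lesions; compound-treated growth is compared with vehicle-treated growth.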

[4] = NCI Yeast Anticancer Drug Screen. Data for the cln2 rad14 strain (AID 165);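 also: 0% = growth equal to vehicle treated cultures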; details: S. cerevisiae cln2 rad14 strain, at 50.0 µM, stronger effect = higher value
Outline: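 Growth inhibition, relative to vehicle-treated controls, is the read-out. The test organism is a yeast strain with defined genetic alterations, cln2 rad14.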

[5] = NCI Yeast Anticancer Drug Screen. Data for the bub3 strain (AID 167); details: S. cerevisiae bub3 mutant strain, at 50.0 µM, stronger effect = higher value
Outline: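 Mutant yeast screening strain plus compound; vehicle-treated cultures serve as the 0% inhibition reference.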

[6] = NCI Yeast Anticancer Drug Screen. Data for the mlh1 rad18 strain (AID 175); details: S. cerevisiae mlh1 rad18 strain growth inhibition; at 50.0 µM; stronger effect = higher value
Outline: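 Cells of a genetically altered yeast strain, deficient in DNA damage repair, were treated with compound. Their growth was then compared with that of vehicle-treated cultures to give inhibition.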

Measured: growth inhibition

NC(=O)c1ccccc1[N+](=O)[O-]
inactive: [1] 3.75% | [2] -7% | [3] -16.4% | [4] 6.4% | [5] -16.1% | [6] -6.5%

COc1cc(C(=O)NN(C)C)cc(OC)c1OC
inactive: [1] 13.5% | [2] 0.65% | [3] -9.95% | [4] 10.8% | [5] -7.95% | [6] -18.5%

CCCC(CC)(CC)CO
inactive: [1] -21.6% | [2] -6.9% | [3] -16.4% | [4] 12.1% | [5] -10.4% | [6] -6.15%

CC(C)(O)/C=C\P(C)(=O)c1ccccc1 (stereo unspecified)
inactive: [1] -30.9% | [2] -21.9% | [3] -4.7% | [4] 9.85% | [5] -32.5% | [6] -31.4%

O=C1NCC2(CCN(CC3COc4ccccc4O3)CC2)N1c1ccccc1 (stereo unspecified)
inactive: [1] -23.3% | [2] -18.2% | [3] -21% | [4] -2.95% | [5] -3.2% | [6] -34.5%

NC(=O)c1[nH]c(/N=N/c2nc[nH]c2C(N)=O)nc1N
inactive: [1] 24.9% | [2] 21.6% | [3] 9.95% | [4] -17.1% | [5] -4.65% | [6] 16.4%

Nc1nc(SCc2ccccc2[N+](=O)[O-])c2[nH]cnc2n1
inactive: [1] 29.2% | [2] 22.2% | [3] 16.2% | [4] 14.1% | [5] 45.4% | [6] 34%

CCOC(=O)CCC(NC(=O)c1ccc(OCc2ccc3nc(OC)c(OC)nc3c2)cc1)C(=O)OCC (stereo unspecified)
inactive: [1] -14.2% | [2] -17.9% | [3] -21.6% | [4] 5% | [5] -4.75% | [6] 13.2%

N#CC1(C2CC(=O)N(c3ccccc3)C2=O)CCCCC1=O (stereo unspecified)
inactive: [1] 10.4% | [2] -21.7% | [3] 26.5% | [4] -3.1% | [5] 2% | [6] -6.7%

O=C(c1ccccc1)c1nc2c(Cl)ccc(Cl)c2cc1C(Br)Br
inactive: [1] 37.1% | [2] 20.8% | [3] 44% | [4] 45.2% | [5] 38.1% | [6] 44.1%

CCCCSC(CC(O)C(O)COC(=O)c1ccc([N+](=O)[O-])cc1)SCCCC (stereo unspecified)
inactive: [1] -12.1% | [2] 1.95% | [3] 2.7% | [4] 13% | [5] -4.85% | [6] -5.85%

O=CN1CCN(C=S)CC1
inactive: [1] -14% | [2] -10.2% | [3] -9.9% | [4] 3.75% | [5] 2.6% | [6] -15.4%

CCC(=O)NN1C(=O)c2ccccc2C1=O
inactive: [1] -13.8% | [2] -15.4% | [3] -23.4% | [4] -13.2% | [5] -16.5% | [6] -10.2%

Clc1ccc(C2=NCCO2)cc1
inactive: [1] -23.8% | [2] -32.1% | [3] -5.75% | [4] -11.8% | [5] 4.85% | [6] -26.3%

ON=C1c2cc(Cl)ccc2-c2ccc(Cl)cc21
inactive: [1] 5.25% | [2] 4.05% | [3] 18.1% | [4] -40.8% | [5] 5.45% | [6] 16.6%

CCCCCCCCCCCCOc1ccc(Sc2ccc(OCCCCCCCCCCCC)cc2C)c(C)c1
inactive: [1] -16.2% | [2] -8.05% | [3] -0.95% | [4] -26.2% | [5] 6.35% | [6] -11.2%

COC(=O)CCN1CCN(CCO)CC1C (stereo unspecified)
inactive: [1] -36.9% | [2] -39.8% | [3] -26.6% | [4] -9.75% | [5] -2% | [6] -32.5%

O=[N+]([O-])c1ccccc1C1SCc2nc3ccccc3n21 (stereo unspecified)
inactive: [1] 25.2% | [2] 10.2% | [3] 31.8% | [4] 30.5% | [5] 44.5% | [6] 12.3%

CC(=O)NC1C(OCc2ccccc2)OC(CO)C(O)C1OC(C)C(=O)NC(C)C(=O)N[C@@H](CCC(=O)OCCCNC1c2ccccc2Nc2cccc([N+](=O)[O-])c21)C(N)=O (stereo partly specified)
inactive: [1] 63.4% | [5] 11.7%
active: [2] 82.7% | [3] 78.2% | [4] 83.5% | [6] 77.8%

COc1ccc(Cc2ccccc2)cc1
inactive: [1] -2% | [2] -13.2% | [3] 17.4% | [4] 7.8% | [5] -4.55% | [6] 6.65%

FCCN(CCF)Cc1ccc2c(c1)OCO2
inactive: [1] -4.8% | [2] -12.3% | [3] 2.05% | [4] -63.1% | [5] -3.1% | [6] -7.4%

CS(=O)c1nsc(S(C)=O)c1C#N (stereo unspecified)
inactive: [1] 1.05% | [2] -9.7% | [3] -1.5% | [4] -35.6% | [5] -9.95% | [6] -10.6%

O=C(O)C1C(C(=O)O)C1c1ncnc2nc[nH]c12 (stereo unspecified)
inactive: [1] -0.95% | [2] -13.7% | [3] -4.95% | [4] -26.8% | [5] -17.8% | [6] 7.4%

O=c1nnc(O)c2n(O)cccc1-2
inactive: [1] -24.2% | [2] -11.8% | [3] 6.55% | [4] -42.5% | [5] -1.75% | [6] 14%

CCOC(=O)C(N)CSSCC(N)C(=O)OCC (stereo unspecified)
inactive: [1] 5.55% | [2] -3.35% | [3] -4.4% | [4] -11.6% | [5] 8.95% | [6] -4.85%

CC(=O)OC1C(C)OC(n2cnc3c(=O)[nH]cnc32)C1OC(C)=O (stereo unspecified)
inactive: [1] 2.95% | [2] -15.6% | [3] -0.45% | [4] -3.45% | [5] -2% | [6] 10.8%

COc1cc(/C=N/N=C(\N)NO)cc(Cl)c1O
inactive: [1] -20.4% | [2] -29.1% | [3] -27.3% | [4] -19.2% | [5] -8% | [6] -36.1%

NNC(=O)/C(=C/c1cccc([N+](=O)[O-])c1)NC(=O)c1ccccc1
inactive: [1] -41.4% | [2] -25.4% | [3] -15.9% | [4] 7.5% | [5] -16.4% | [6] -24.1%

CN1CNC(=O)c2n[nH]nc21
inactive: [1] -1.25% | [2] 34.5% | [3] -4.15% | [4] -21% | [5] 13.1% | [6] -2.7%

Cc1ccc(C(=O)OC2CCCC2)cc1
inactive: [1] 7.85% | [2] -0.7% | [3] 0.85% | [4] -7.7% | [5] -15.7% | [6] 4.1%

CC1C(c2ccccc2)=CCON1c1ccccc1 (stereo unspecified)
inactive: [1] -2.9% | [2] -16.6% | [3] -24.4% | [4] 13.4% | [5] -3.75% | [6] -28.1%

CCOC(=O)C1=C(Nc2ccccc2)OC/C1=N\NC(=O)Cc1ccccc1
inactive: [1] -6.75% | [2] -23.7% | [3] -1.6% | [4] 0.85% | [5] 10.2% | [6] -19.1%

CCCC(=O)Oc1ccc(C)cc1C(C)(C)C
inactive: [1] 6.65% | [2] -22.2% | [3] -4.95% | [4] 9.5% | [5] -10.2% | [6] 4.25%

CS(=O)(=O)c1ccc(C=O)cc1
inactive: [1] 12.8% | [2] 6% | [3] 2.25% | [4] -3.8% | [5] -1.4% | [6] 8.3%

C=C1C(O)CC2C(O)C3(C)CCC(C)(C)C3C12O (stereo unspecified)
inactive: [1] 3.55% | [2] 1.2% | [3] 12.2% | [4] 15.3% | [5] -0.25% | [6] 11.7%

O=C(O)[C@H]1C[C@H](O)CCN1
inactive: [1] -30.4% | [2] -8.65% | [3] -34.2% | [4] 1.25% | [5] -3.85% | [6] -10.6%

CN(Nc1c([N+](=O)[O-])cc([N+](=O)[O-])cc1[N+](=O)[O-])c1ccc2ccccc2c1
inactive: [1] 14.2% | [2] 7.3% | [3] 21.4% | [4] 24.2% | [5] 7.2% | [6] 8.35%

CCC/C(=N/O)C(=O)OCC
inactive: [1] -3.4% | [2] 14.9% | [3] 6.4% | [4] 6.25% | [5] 4.4% | [6] -4.6%

COC(=O)CCCc1ccccc1N
inactive: [1] -5.65% | [2] -8.8% | [3] -18.9% | [4] -35.8% | [5] 3.1% | [6] -15.9%

Cc1ccc(C2SC(N)=Nc3c2c(C)nn3C(=O)c2ccccc2O)cc1 (stereo unspecified)
inactive: [1] 8.65% | [2] 16.4% | [3] 34.9% | [4] 5.65% | [5] 10.2% | [6] 12.7%

COc1ccc(OC)c(C(=O)CCCCCCCCC(=O)c2cc(OC)ccc2OC)c1
inactive: [1] 27.2% | [2] 8% | [3] 3.85% | [4] 25.4% | [5] -3.95% | [6] 7.25%
